Lassa entry inh: qHTS for Inhibitors of binding or entry into cells for Lassa Virus. Lassa virus pseudotype entry inhibition, cell reporter. Potency, µM (highest dose often 37.9 µM), actives largely listed as inhibitors. hit rate 1.2% among 300,000; calls by dose curve; tested in HEK293 cells; note: nearly all actives have a fitted effect of over 50% in size
HCMV antiviral: qHTS Assay for inhibitors of the human cytomegalovirus (HCMV). HFF cells, HCMV-luciferase reporter, 72 h; active compounds read low. activity change, negative = inhibition, % at 57.5 µM. hit rate 4.5% among 410,000. AID 1259415, 2018; in the data active = activity change below about -60%; inconclusive = no clear call, values can overlap the other calls; inactive = above about -39%
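HFF cells seeded 16 h at 37C, treated with compounds, infected with luciferase-reporter HCMV at MOI 1 PFU/cell; luciferase read at 72 h post infection, normalized to buffer-only and Salinomycin controls.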
Pf growth 48h: Primary qHTS for delayed death inhibitors of the malarial parasite plastid, 48 hour incubation. hit rate 5.9% among 310,000. Potency, µM (titrated, usually from 28.7 µM), actives largely listed as inhibitors. P. falciparum luciferase growth in erythrocytes, 48 h
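Parasite viability was followed by luminescence of a genomically integrated firefly luciferase. Cultures held 0.1% parasitemia at 2% hematocrit (final), incubated under 5% CO2 at 37 C.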
HCV inhibitor: qHTS Assay for Inhibitors of Hepatitis C Virus (HCV); Potency, µM (doses to about 41.8 µM), usual class: inhibitors; AID 651820, 2012; hit rate 3.4% among 340,000; Huh7.5.1 HCVcc-Cre infection, luciferase reporter, 44 h
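1,000 cells/well; 4 h culture; + compound; + HCVcc-Cre (~0.5 moi); 44 h; luciferase substrate, RT 15 min; read 15 sec.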
MARV entry inh: qHTS for inhibitors of binding or entry into cells for Marburg Virus. Marburg virus pseudotyped entry inhibition, cell reporter. hit rate 1.8% among 300,000. AID 540276, 2011. Potency, µM (doses to about 37.8 µM), hits mostly inhibitors; calls by dose curve; tested in HEK293 cells
Pf growth 96h: Primary qHTS for delayed death inhibitors of the malarial parasite plastid, 96 hour incubation; P. falciparum luciferase reporter growth, 96 h; Potency, µM (titrated, usually from 28.7 µM), actives largely listed as inhibitors; hit rate 6.9% among 320,000; AID 504834, 2011
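Readout is luminescence from an integrated firefly luciferase in P. falciparum. Red cells, 2% hematocrit and 0.05% parasitemia final, were cultured with compound through two parasite generations (96 hours) at 37 C, 5% CO2.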
Large screens that a line does not name were inactive. An excerpt weighted towards active compounds, which were near 14% of everything screened. Unless noted, calls come from the whole dose curve; as a rule, active = well fitted inhibition curve with a large enough effect; inconclusive = small, poorly fitted or top-dose-only effect, or another doubt; inactive = no such curve, though single readings can be large or run the other way.

O=C(NCCc1ccccc1)c1cc(=O)[nH]c2ccccc12	HCMV antiviral -60
CCOCc1cnc(C)nc1NCC(=O)c1c(C)n(C)c2ccc(OC)cc12	Pf growth 48h 7.4µM, MARV entry inh inconclusive
COc1ccc(C)cc1N(C(=O)c1snc(C(N)=O)c1N)C(C(=O)NC1CCCC1)c1ccc(F)cc1 (stereo not drawn)	Lassa entry inh inconclusive, Pf growth 48h 9.28µM, HCV inhibitor inconclusive, MARV entry inh inconclusive
CCOC(=O)Cc1nnc(Nc2ccc(C)cc2C)c2ccccc12	HCMV antiviral -60.0, Pf growth 96h 4.65µM
CSCCC(NC(=O)COc1ccccc1)C(=O)NCC(C)(C)N1CCOCC1 (stereo not drawn)	none (no result: Lassa entry inh, Pf growth 48h, HCV inhibitor, MARV entry inh, Pf growth 96h)
O=c1c2ccccc2nnn1CCN1CCOCC1	none (no result: Lassa entry inh, MARV entry inh)
COc1ccccc1Nc1ncc(C(=O)N2CCC(C(N)=O)CC2)c2ccccc12	none
Cc1ccc2[nH]c3c(c2c1)CN(C(=O)CN1CCN(Cc2ccc4c(c2)OCO4)CC1)CC3	Pf growth 48h inconclusive, HCV inhibitor inconclusive, MARV entry inh inconclusive, Pf growth 96h 9.28µM
O=C(COC(=O)C1(c2ccccc2F)CCCC1)NCc1ccc2c(c1)OCO2	Lassa entry inh inconclusive, HCMV antiviral -60, HCV inhibitor inconclusive
COc1cccc(NS(=O)(=O)c2ccc3[nH]cc(C(=O)NCCC(C)C)c(=O)c3c2)c1	Lassa entry inh inconclusive, Pf growth 48h 9.3µM, HCV inhibitor inconclusive, MARV entry inh inconclusive
COc1ccc(CNC(=O)c2cc(-c3ccc(OC)c(OC)c3)nc3n[nH]c(-c4ccc(C)cc4)c23)cc1	HCMV antiviral -97.5 (no result: Pf growth 48h, HCV inhibitor, MARV entry inh, Pf growth 96h)
O=c1c2ccccc2c(-c2cccc(C(F)(F)F)c2)nn1-c1ccccc1	Lassa entry inh inconclusive, Pf growth 48h inconclusive, MARV entry inh inconclusive, Pf growth 96h 9.3µM
COc1ccc(C2N(c3ccc(Cl)cc3)N=C(C(C)=O)N(C)N2C(C)=O)cc1 (stereo not drawn)	Lassa entry inh inconclusive, Pf growth 48h inconclusive, HCV inhibitor inconclusive, MARV entry inh inconclusive, Pf growth 96h inconclusive
COc1ccc(NC(=O)N(C)C[C@@H]2OCc3cnnn3CCCC(=O)N([C@H](C)CO)C[C@H]2C)c(OC)c1	none (no result: Lassa entry inh, Pf growth 48h, HCV inhibitor, MARV entry inh, Pf growth 96h)
CC(C)CCNC(=O)c1c[nH]c2ccc(S(=O)(=O)Nc3cccc(C(F)(F)F)c3)cc2c1=O	none (no result: Pf growth 48h, HCV inhibitor, MARV entry inh, Pf growth 96h)
Cn1c(=O)c2c(nc(NCCCO)n2Cc2cccc(Br)c2)n(C)c1=O	Pf growth 48h inconclusive (no result: Pf growth 96h)
CC(=O)OC1(c2ccccc2)CCN(C)CC1(C)C (stereo not drawn)	HCMV antiviral -80.0 (no result: Lassa entry inh, MARV entry inh)
O=C(Nc1ccccc1Cl)c1cc(C2CCCN(C(=O)c3cccc(O)c3)C2)on1 (stereo not drawn)	none (no result: Lassa entry inh, Pf growth 48h, HCV inhibitor, MARV entry inh, Pf growth 96h)
Cc1ccc(S(=O)(=O)N2CCC(C(=O)NCCC3=CCCCC3)CC2)c(C)c1	Lassa entry inh inconclusive, Pf growth 48h inconclusive, HCV inhibitor inconclusive, MARV entry inh inconclusive, Pf growth 96h inconclusive
COc1ccc(NC(=O)C(NC(=O)c2ccc(C)cc2)c2ccccc2)cc1 (stereo not drawn)	Pf growth 48h inconclusive, Pf growth 96h inconclusive (no result: Lassa entry inh, MARV entry inh)
COc1ccc(N(C(=O)c2snc(C(N)=O)c2N)C(C(=O)NC2CCCC2)c2ccc(F)cc2)c(OC)c1 (stereo not drawn)	Pf growth 48h inconclusive, HCV inhibitor 11.2µM, MARV entry inh inconclusive
S=C(NCCc1ccccc1)NC1CCCCCC1	Lassa entry inh inconclusive
CC(O)CN(CCN(CC(C)O)CC(C)O)CC(C)O (stereo not drawn)	none (no result: Lassa entry inh, HCV inhibitor, MARV entry inh)
COc1ccc(C(=O)NC(Nc2ccc(C)cc2)C(Cl)(Cl)Cl)cc1 (stereo not drawn)	HCMV antiviral -72, Pf growth 48h inconclusive, HCV inhibitor inconclusive, MARV entry inh inconclusive
Cc1cccc(CN2CCN(Cc3cccc(-n4cccn4)c3)CC2CCO)n1 (stereo not drawn)	Pf growth 96h 4.1µM
O=C(c1ccccc1)c1ccc(OCC(O)CN2CCN(Cc3ccccc3)CC2)cc1 (stereo not drawn)	Lassa entry inh inconclusive, Pf growth 48h inconclusive, HCV inhibitor inconclusive, MARV entry inh 15µM, Pf growth 96h inconclusive
Cc1ccc(-c2nc3cc(N)ccc3o2)cc1	Lassa entry inh inconclusive, MARV entry inh inconclusive (no result: Pf growth 96h)

Screens: PubChem, National Center for Advancing Translational Sciences (NCATS)
